High-throughput results from PubChem.
Only some compounds are listed: those with a hit (about 6.3% of all), similar ones and a draw of the others.
NADH coupling = inhibition of NAD/NADH coupling enzymes, library profiling; coupled PK/LDH NADH assays, four targets; IC50, µM (top dose mostly 10 µM), for the others: top-dose inhibition; actives 0.02% (n = 65,000);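 active means single-dose screening hits from any of four coupled enzyme assays that gave an IC50 when retested across doses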;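 further: the DPM-DC format reads NADH fluorescence rather than 340 nm absorbance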
Abs 340nm = compounds absorbing at 340 nm; compound absorbance at 340 nm, fold over control; fold change at 10 µM; 65,000 tested, under 10 active;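 active means at 10 µM dose, initial 340 nm absorbance at least 2 fold that of control wells; inactive means change under 2 fold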;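 further: initial absorbance extrapolated from kinetic A340 decline of NADH oxidation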
Spn DPM-DC inh = inhibitors of Streptococcus pneumoniae diphosphomevalonate decarboxylase; actives 0.49% (n = 65,000); calls only at 10 µM; AID 556; purified DPM-DC, PK/LDH coupled NADH fluorescence;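 active means the 320 compounds with the highest percent inhibition in the single-dose primary screen, excluding strongly autofluorescent ones, cut at about 32% in these data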;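 further: kinetic rate of NADH fluorescence loss reporting ADP formed by the decarboxylase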
MK inhibit = S. pneumoniae mevalonate kinase inhibition; purified MK, PK/LDH-coupled NADH absorbance 340 nm; inhibition, % at 10 µM; actives 0.48% (n = 65,000); AID 555;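 active means ranked among the strongest by inhibition in the single 10 µM screen, a fixed top-ranked set picked for dose follow-up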
Fluor 339 460 = intrinsic fluorescence of library compounds, ex339/em460 – biochemical, MLSMR library, data from DPM-DC assay, artefact control, profiling panel; AID 709; compound autofluorescence, ex339/em460 nm, NADH buffer; active compounds read high; 1 = no-compound wells, NADH background; actives 5.5% (n = 65,000); fluorescence fold increase at 10 µM;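 active means at 10 µM, mean starting fluorescence two-fold or more over control wells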;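 further: signal is the first read of a kinetic run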
Spn PMK inh = S. pneumoniae PMK inhibition; purified PMK, PK/LDH-coupled NADH absorbance 340 nm; inhibition, % at 10 µM; actives 0.49% (n = 65,000);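 active means top-ranked compounds by inhibition in the single 10 µM screen, taking a fixed number of the strongest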;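 further: 0% = full reaction with DMSO carrier and 100% = background rate without enzyme reaction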
* hit, by the source's call; i = inactive; / = not tested or not shown; + = active, no number; [ ] = another dose, or the depositor's remark.

SMILES	NADH coupling	Abs 340nm	Spn DPM-DC inh	MK inhibit	Fluor 339 460	Spn PMK inh
CN(C)c1ccc(NC(=O)CN2CCC(C(=O)c3ccc(F)cc3)CC2)cc1	8%	1	i	12	1	10
Cc1cc(C)n(-c2c(F)c(F)c(CN3CCCCC3)c(F)c2F)n1	3%	1	i	0	1.1	10
CCOC(=O)N1CCC(NCCNC(=O)c2ccccc2)CC1	13%	1.1	i	32	1.1	0
Cc1c(C(=O)OCC(C)(C)CN(C)C)oc2ccccc12	5%	1	+	9	0.9	6
N#Cc1nc(-c2ccco2)oc1NCc1ccc(F)cc1	15%	1	i	11	3.3*	10
Cc1nn(-c2ccc(F)cc2)c2sc(C(=O)OC3CCOC3=O)cc12 (stereo not given)	3%	1	/	5	2.1*	0
CS(=O)(=O)N1CCN(C(=O)c2ccccc2F)CC1	7%	1.1	i	6	1	7
COc1ccc(OC)c(N=c2oc3cc(O)ccc3cc2C(N)=O)c1	7%	1.1	/	9	3.3*	4
CCS(=O)(=O)N1CCC(C(=O)NCC2CCCO2)CC1 (stereo not given)	8%	1	i	0	1.1	25*
Cn1c(C(=O)N2CCN(C(=O)c3ccco3)CC2)cc2c(=O)n3ccccc3nc21	3%	1	/	2	3.4*	3
Cc1ccc(S(=O)(=O)Nc2cc(C)nn2-c2ccccc2)cc1	4%	1	i	7	1.1	5
CCN1CCN(c2cc(C)c3cc(NC(=O)c4ccc5c(c4)OCO5)ccc3n2)CC1	3%	1.1	i	4	1.1	3
CCCCN(C)C(=O)CCC(=O)Nc1ccc2nc(N3CCOCC3)cc(C)c2c1	10%	1.1	/	7	4.8*	12
COc1cc(CC(=O)Nc2ncc(C)s2)cc(OC)c1OC	2%	0.99	i	11	1	12
CCCN(CCC)S(=O)(=O)c1ccc(C(=O)Nc2nnc(-c3cccc(OC)c3)o2)cc1	5%	1	/	0	2.1*	11
COc1ccc(Oc2coc3cc(OC(=O)N4CCOCC4)ccc3c2=O)cc1	3%	1.1	i	5	1.1	5
O=C(O)CCS(=O)(=O)Cc1ccccc1F	9%	1	i	1	1.1	27*
O=C(CSc1nnc(-c2cccnc2)n1-c1ccccc1)Nc1ccccn1	5%	1	i	6	1	10
CN(C)/C=N/c1c(C#N)cnn1-c1ccccc1	0%	1	i	0	1.1	1
CC1(C)Cc2nc3sc4c(=O)[nH]cnc4c3cc2CS1	18%	1.1	+	9	2.8*	8
O=C(Nc1nnc(-c2ccccc2)o1)c1nc2ccccc2s1	3%	1.1	/	1	2.2*	5
CCC(=O)N(Cc1cc2cc(OC)ccc2[nH]c1=O)c1ccc(C)cc1C	10%	1	i	6	3.1*	15
Cc1cccc(-c2cc3nc4c(c(N5CCC6(CC5)OCCO6)n3n2)CCCC4)c1	5%	1	i	14	1.5	7
O=C(c1noc2c1CCCC2)N1CCCCC1	19%	0.99	+	10	0.67	8
COc1ccc2[nH]c(=O)c(C(c3nnnn3C3CCCCC3)N3CCN(C)CC3)cc2c1 (stereo not given)	9%	1.1	/	2	4.5*	16
SMILES	NADH coupling	Abs 340nm	Spn DPM-DC inh	MK inhibit	Fluor 339 460	Spn PMK inh
c1ccc(-c2noc(-c3cccc4ccccc34)n2)cc1	8%	1	i	8	2.5*	11
COc1ccc(-c2nc(C#N)c(N3CCCCCC3)o2)cc1	1%	1.1	/	2	2.3*	0
Cc1nn(-c2ccccc2)c2sc(C(=O)O)cc12	3%	1	i	7	1.1	1
CCOC(=O)c1cc2c(=O)n3cccc(C)c3nc2n(CCc2ccc(OC)c(OC)c2)c1=N	7%	1	i	10	1.2	12
O=C(NCC(=O)N(CCN1CCOCC1)C(C(=O)NC1CCCC1)c1cccnc1)c1cccs1 (stereo not given)	0%	1	i	1	1.1	0
Cc1c(O)ccc2c3c(c(=O)oc12)CCC(C)C3 (stereo not given)	7%	1.1	/	9	3.7*	5
CCOc1cc(S(=O)(=O)N2CCC(Cc3ccccc3)CC2)c(OCC)cc1-n1cnnn1	2%	1	i	0	1.4	2
Cn1c(C(=O)N2CCCc3ccccc32)cc2c(=O)n3ccccc3nc21	15%	1.1	i	14	2.6*	16
c1ccc(-c2nc3nonc3c3nc4ccccc4n23)cc1	9%	1	+	i	2.3*	4
COc1ccc2nc(NCc3ccccc3)[nH]c2c1	6%	1	i	9	1.1	10
CN1CCN(C(=O)c2cc3c(s2)-c2ccccc2S(=O)(=O)C3)CC1	3%	1.2	i	1	1.1	9
Cn1c(=O)[nH]c(=O)c2c1nc1n2CCCS1	8%	1	i	3	1.2	12
CCCCN(Cc1cc2cc(OC)ccc2[nH]c1=O)C(=O)COc1ccccc1	4%	1	i	8	1.9	7
CCOC(=O)c1ccc(NC(=O)CN2C(=O)CSC2=O)cc1	10%	1	i	7	1.1	15
Cc1ccnc(NC(=O)CCC(=O)N(CC(=O)NC2CCCCC2)c2cccc(C)c2C)c1	2%	0.98	i	0	1.1	18
COc1cc(CNc2ccc3c(c2)CCC3)cc(OC)c1O	15%	1.1	i	44*	1.1	0
CCN(CC)S(=O)(=O)c1ccc(F)c(C(=O)NCCCN2CCOCC2)c1	3%	1	i	0	1.1	8
COc1ccc(-c2coc3c(CN4CCCCC4)c(O)c(CN4CCCCC4)c(O)c3c2=O)cc1	3%	1	i	0	1	26*
Cc1csc2ncc(C(=O)Nc3ccccc3Cl)c(=O)n12	3%	1	+[fluoresces]	5	2*	0
COc1ccc(-c2nc(C#N)c(NCc3ccccc3Cl)o2)cc1	1%	1.1	i	3	3.1*	0
COc1cc2nc(N3CCN(C(=O)c4ccco4)CC3)nc(N)c2cc1OC	2%	1	i	6	2.5*	0
Cc1nnc(NC(=O)C(C)Oc2ccc3c(C)cc(=O)oc3c2)s1 (stereo not given)	6%	1.1	i	1	1.5	10
Cc1cccn2c(=O)c3cc(C#N)c(=N)n(CCN4CCOCC4)c3nc12	6%	1	/	11	1.9	0
C=CCn1c(=O)c2ccccc2n2c(SCc3csc(-c4ccccc4)n3)nnc12	5%	0.97	i	3	1.1	12
CCOC(=O)C(C)Sc1nc(-c2cccs2)ccc1C#N (stereo not given)	3%	1.1	/	5	2.2*	0
Cc1c(C(=O)NCC2CCCO2)oc2ccc(S(=O)(=O)N3CCCC3)cc12 (stereo not given)	2%	1.1	i	6	1.1	0
